Rows were chosen to be rich in hits. Some 0.3% of all compounds tested hit in one or more screens of this group.
NPYLR7 ag – mosquito NPYLR7 agonism; 270,000 tested, 0.15% active; HEK293T NPYLR7/Galpha15, GCaMP6s calcium fluorescence; activation, % at 10 µM; AID 1259423; in the data active = activation above about 40%
hcGAS inh – inhibitors of human cGAS; inhibition, % at 12.5 µM; recombinant h-cGAS, ATP depletion, Kinase-Glo luminescence; 290,000 tested, 0.081% active; AID 1259398; Q8N884
Target sequence (Q8N884 whole entry, looked up): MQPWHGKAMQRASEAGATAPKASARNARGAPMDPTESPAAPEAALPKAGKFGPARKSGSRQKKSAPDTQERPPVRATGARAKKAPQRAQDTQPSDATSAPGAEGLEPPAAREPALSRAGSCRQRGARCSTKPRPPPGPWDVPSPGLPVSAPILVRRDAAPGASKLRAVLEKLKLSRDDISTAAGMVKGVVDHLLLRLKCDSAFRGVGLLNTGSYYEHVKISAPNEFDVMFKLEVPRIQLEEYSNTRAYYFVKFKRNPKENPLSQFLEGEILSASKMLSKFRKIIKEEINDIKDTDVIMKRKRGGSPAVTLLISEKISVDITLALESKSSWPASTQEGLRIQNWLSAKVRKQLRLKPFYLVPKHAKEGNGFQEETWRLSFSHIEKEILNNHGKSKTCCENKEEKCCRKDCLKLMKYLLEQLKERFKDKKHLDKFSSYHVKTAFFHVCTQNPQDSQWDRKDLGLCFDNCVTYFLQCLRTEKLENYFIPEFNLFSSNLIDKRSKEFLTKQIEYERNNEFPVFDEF
mcGAS inh – inhibitors of mouse cGAS | recombinant cGAS, Kinase-Glo ATP depletion luminescence | inhibition, % at 12.5 µM | 160,000 tested, 0.15% active
Of the large screens only hits and unclear results are named; the others gave an inactive call. Cut-off read from the data, not from the text of the source, unless noted: active = inhibition above about 40%; inactive = the rest.

O=C(NCCNc1cc(-n2cccn2)ncn1)Nc1cccc(C(F)(F)F)c1	none
CN1C(=S)N(c2ccc3c(c2)CCC3)C(=O)/C1=C\c1ccncc1	NPYLR7 ag 41
CCN(CC(=O)Nc1c(-c2ccccc2)c(C)nn1-c1ccccc1C)C(=O)Nc1c(Cl)cccc1Cl	none (no result: NPYLR7 ag)
O=C(O)C1Nc2ccc(Br)cc2C2C=CCC12 (configuration not stated)	mcGAS inh 85
O=C(CCc1ccncc1)N(Cc1ccco1)c1ccccc1	none
O=C1C2C3C=CC(CC3)C2C(=O)N1/N=C\c1cc2c(cc1Br)OCO2 (configuration not stated)	none
COc1ccc(CN2COc3ccc4c(c3C2)O/C(=C\c2ccncc2)C4=O)cc1OC	none
CC(=O)Nc1ccc(C(=O)N=Nc2c(O)[nH]c3ccccc23)cc1	none (no result: mcGAS inh)
O=C1N=c2ccc(F)cc2=C1c1sc(=S)[nH]c1O	mcGAS inh 100
O=C(O)CCc1cccs1	none (no result: mcGAS inh)
CCN(Cc1csc(COc2cccc(C)c2C)n1)C(=O)c1ccccc1F	mcGAS inh 88
CC(C)S(=O)(=O)Oc1ccc(CN(C(=O)c2cccc(F)c2)C2CC2)cc1	none
Cc1cccn2c(=O)nc(SCc3cccc4ccccc34)nc12	none (no result: mcGAS inh)
CC(C)NC(=O)C(C#N)=Cc1ccc(Cl)cc1Cl	none
Cc1ccc(S(=O)(=O)N2CCN(C(=O)c3cnc(C)cn3)CC2)cc1	none (no result: mcGAS inh)
Cc1c(Cc2ccccc2)c(=O)n2c([nH]c3ccccc32)c1C#N	none (no result: mcGAS inh)
CN1C(=O)C(O)(CC(=O)c2cccc(N)c2)c2ccccc21 (configuration not stated)	none (no result: mcGAS inh)
O=C(Cn1nc(-c2ccccc2)oc1=O)N1CCC(C(=O)N2CCCCCC2)CC1	none (no result: mcGAS inh)
CCc1cn[nH]c1C1CCN(Cc2nccn2-c2ccc(OC)cc2)CC1	none
COC(=O)[C@@H]1[C@H](C(=O)N(C)CCc2ccc(OC)c(OC)c2)[C@@H]2C=C[C@H]1C2	none
CC(O)=CP(=O)(c1ccccc1)c1ccccc1	none (no result: mcGAS inh)
O=C(CN1CCCCCC1)NCCn1nnc2ccccc21	none (no result: mcGAS inh)
COCC(=O)Nc1cccc(-c2csc3nc(C)c(C)c(=O)n23)c1	none (no result: mcGAS inh)
Cc1ccnc(CC(C)N(C)C(=O)c2cc(F)ccc2C)c1 (configuration not stated)	none
CSc1nc2c(cnn2Cc2ccccc2)c(=O)[nH]1	none (no result: mcGAS inh)
CC(=O)OC[C@H]1O[C@@H](Oc2cc(OC(C)=O)c3c(=O)cc(-c4ccc(OC(C)=O)cc4)oc3c2)[C@H](OC(C)=O)[C@@H](OC(C)=O)[C@@H]1OC(C)=O	none (no result: mcGAS inh)
N#Cc1c(N)nc2c(c1N)C(Sc1ccccc1)c1ccc(O)cc1O2 (configuration not stated)	NPYLR7 ag 413 (no result: mcGAS inh)
O=C1C2C3C=CC(CC3)C2C(=O)N1/N=C\c1cc([N+](=O)[O-])c(O)cc1O (configuration not stated)	mcGAS inh 66
Cn1c(-c2ccncc2)nn(CN2CCN(c3ccccc3)CC2)c1=S	none (no result: mcGAS inh)
O=S(=O)(CCS(=O)(=O)c1ccc(F)cc1)NCCc1ccccc1F	none (no result: mcGAS inh)
CCC1CN(C(=O)c2cc(C(C)C)on2)CCC(=O)N1Cc1ccccc1 (configuration not stated)	NPYLR7 ag 62 (no result: mcGAS inh)
CCCCCCCCCCCC(=O)N1CCc2nc(Cc3cccc(C(F)(F)F)c3)[nH]c(=O)c2C1	none
O=c1[nH]c(CCl)nc2c1cnn2Cc1ccccc1	mcGAS inh 54
C=CCOCC(O)CN(Cc1ccc(F)cc1)Cc1cccc(OC)c1 (configuration not stated)	none
CCCC(C)NC(=O)Cn1cnc2cc(F)ccc2c1=O (configuration not stated)	none
O=C(CN1CCc2ccccc2C1)NCC1CCN(c2ccccc2)C1 (configuration not stated)	none (no result: mcGAS inh)
COc1ncc(-c2ccc(C(C)N3CCOCC3)cc2)c(OC)n1 (configuration not stated)	none (no result: mcGAS inh)
O=C1NC(=S)SC1=Cc1ccc(F)c(F)c1	none
CCOc1ccccc1-c1cc(-c2nnc(SCc3ccc(C#N)cc3)n2C)c2ccc(Oc3ccccc3)cc2n1	none
O=C1NC(=NS(=O)(=O)c2ccccc2)SC1=Cc1cc([N+](=O)[O-])ccc1O	NPYLR7 ag 61, mcGAS inh 75
CCN1C(=Cc2cc(C)[n+](CCO)c(C)c2)Sc2ccccc21	none
N=C1C(c2nc3ccccc3s2)C(=O)CN1N1C(=O)c2ccccc2C1=O (configuration not stated)	mcGAS inh 43
COc1ccc(NCc2ccc(OC)c(Br)c2)cn1	NPYLR7 ag 85.7
COc1ccc(-c2csc(NC(=O)CCl)n2)c(O)c1	mcGAS inh 59.9
CC(C)c1nc2ccccc2n1Cc1ccc(F)cc1	none
N#Cc1cccc(CNC2CCN(Cc3ccc(Cl)cc3)CC2)c1	none
COc1ccc(NC[C@@H]2C=C(C)[C@H](Cc3nnc(C)o3)C[C@H]2C(C)C)cn1	NPYLR7 ag 54.5
Cc1cc(Br)cc2c1=NC(=O)C=2c1sc(=S)[nH]c1O	mcGAS inh 94
O=C(Nc1ccc(Cl)cn1)c1ccc(Cn2cc(Br)c([N+](=O)[O-])n2)cc1	none (no result: mcGAS inh)
Cc1cccc(OCc2nc(CN(CCN(C)C)C(=O)c3ccccc3F)cs2)c1C	none
Nc1c(C=C2C=CC(=O)C=C2)c(=O)nc2sc(-c3ccccc3)nn12	none (no result: mcGAS inh)
CCOC(=O)C(C#N)c1cccc(F)c1 (configuration not stated)	none (no result: mcGAS inh)
CCC(C(=O)N1CCN(CC(OCc2ccc(C(=O)OC)cc2)c2ccc(Cl)cc2)CC1)c1ccccc1 (configuration not stated)	mcGAS inh 88 (no result: NPYLR7 ag)
O=C(Nc1ccc(Cl)cn1)c1[nH]ncc1[N+](=O)[O-]	hcGAS inh 60 (no result: mcGAS inh)
CCC(C(=O)N(Cc1cc(NC(=O)COC)ccc1N(C)C)C1CC1)c1ccccc1 (configuration not stated)	none
O=C(O)Cc1cc(I)c(Oc2cc(I)c(O)c(I)c2)c(I)c1	hcGAS inh 68, mcGAS inh 94 (no result: NPYLR7 ag)
N#Cc1cc(C(=O)c2cc(Cl)cc(Cl)c2O)cn(-c2nccs2)c1=O	NPYLR7 ag 135 (no result: mcGAS inh)
CCCCN1C(=O)C(=Cc2cccnc2)NC1=S	none (no result: mcGAS inh)
Cc1nn(C)c(C)c1C(=O)C(=O)NNC(=O)C12CC3CC(CC(C3)C1)C2	none (no result: mcGAS inh)
CCNC(=O)Cn1c(CO)cnc1SCc1ccc(C)cc1	none
Nc1ncnc2c1ncn2C1OC(COP(=O)(O)OP(=O)(O)OP(=O)(O)OP(=O)(O)OCC2OC(n3cnc4c(N)ncnc43)C(O)C2O)C(O)C1O (configuration not stated)	none
Nc1ccc(Oc2ccc([N+](=O)[O-])cc2)cc1	none (no result: mcGAS inh)
O=[N+]([O-])c1ccc(Sc2nnnn2-c2ccccc2)c([N+](=O)[O-])c1	mcGAS inh 72
Cc1cc(NC(=O)CSc2nc3c(-c4ccccc4)c(C)nn3c(=O)[nH]2)no1	hcGAS inh 46
CCn1c(=O)c2c(nc3n2CCN3c2ccc(C)c(Cl)c2)n(C)c1=O	none (no result: mcGAS inh)
O=C(NC1(CN2CCOCC2)CCCCC1)C(=O)c1ccco1	none (no result: mcGAS inh)
COc1ccc(OC)c(NC(=O)C2CC=CCC2C(=O)N2CCC(C#N)(c3ccccc3)CC2)c1 (configuration not stated)	none (no result: mcGAS inh)
Cc1ccc(CN(Cc2ccc3c(c2)OCO3)C(=O)CNCCCN2CCOCC2)o1	none (no result: mcGAS inh)
COc1cc(OC)cc(C2NC(=O)N(C)C3=C2C(=O)N(Cc2ccco2)C3)c1 (configuration not stated)	none
N#CC1C(=N)SC(=N)C(C#N)C1c1ccccc1I (configuration not stated)	none (no result: mcGAS inh)
CN1C(=S)N(CCCN2CCOCC2)C(=O)/C1=C/c1ccc(N(C)C)cc1	NPYLR7 ag 60
COc1ccc(CCNC(=O)c2ccccc2N2CCC(NC(=O)c3ccco3)CC2)cc1OC	mcGAS inh 78
O=c1nc2n3ccc(-c4ccncc4)cc3ncc-2s1	NPYLR7 ag 55
CCOC(=O)c1cc(-c2ccc(N3CCN(C(=O)Cc4cccs4)CC3)cc2)n(-c2ccccc2OC)n1	none
COc1cnc(-c2cccc(C(F)(F)F)c2)c(NC(=O)CC(C)C)n1	none
Cc1cc(Cl)ccc1NC(=O)c1nc(C)n2c1CCCC2	none (no result: mcGAS inh)
Cn1ccnc1SCC(=O)c1cc(I)c(O)c(I)c1	mcGAS inh 76
COc1ccc2nc(C=Cc3cc(Br)c(O)c(OC)c3)sc2c1	NPYLR7 ag 81 (no result: mcGAS inh)

Source: PubChem (Fisher Drug Discovery Resource Center)
